± gives the standard deviation of the averaged measurements. Of roughly 6,500 targets only a part is listed; those with the largest changes were picked by preference.
Compound: Nc1ncnc2c1ncn2[C@@H]1O[C@H](COP(=O)(O)OP(=O)(O)OP(=O)(O)O)[C@@H](O)[C@H]1O [adenosine triphosphate]
Assay: NP40-soluble protein abundance relative to vehicle (solubility fold change) (ratio); higher = more soluble protein in presence of ATP
In short: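 Jurkat crude lysate (Dounce-homogenised) was treated with eight concentrations from 0.1 to 10 mM for 10 min at room temperature, then 3 min at 37 °C. It was solubilised with 0.8% NP40 and benzonase (60 min, 4 °C) and ultracentrifuged, and the supernatant was TMT-labelled for LC-MS/MS. Intensities were vsn-normalised, and the value is the fold change against the NP40-processed vehicle per replicate, from three independent experiments.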

UniProt Q9UBS0
Chain of UniProt Q9UBS0 (Q9UBS0 whole entry): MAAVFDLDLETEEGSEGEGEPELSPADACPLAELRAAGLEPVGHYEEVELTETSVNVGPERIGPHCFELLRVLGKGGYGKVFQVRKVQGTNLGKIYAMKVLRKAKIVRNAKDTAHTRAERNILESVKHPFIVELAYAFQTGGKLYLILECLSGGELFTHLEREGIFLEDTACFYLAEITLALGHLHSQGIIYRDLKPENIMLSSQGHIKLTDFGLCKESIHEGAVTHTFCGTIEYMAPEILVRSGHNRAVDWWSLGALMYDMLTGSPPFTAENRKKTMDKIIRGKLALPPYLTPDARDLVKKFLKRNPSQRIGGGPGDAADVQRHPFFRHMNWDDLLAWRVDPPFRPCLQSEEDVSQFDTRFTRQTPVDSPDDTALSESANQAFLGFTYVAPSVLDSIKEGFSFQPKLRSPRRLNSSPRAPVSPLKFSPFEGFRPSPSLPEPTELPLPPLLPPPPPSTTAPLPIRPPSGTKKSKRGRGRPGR
NP40-soluble protein abundance (concentration: 1mM): 1.1 ± 0.063
NP40-soluble protein abundance (concentration: 2mM): 1.11 ± 0.082
NP40-soluble protein abundance (concentration: 4mM): 1.12 ± 0.088
NP40-soluble protein abundance (concentration: 6mM): 1.05 ± 0.053
NP40-soluble protein abundance (concentration: 8mM): 1.15 ± 0.14
NP40-soluble protein abundance (concentration: 10mM): 1.09 ± 0.11

UniProt Q9NVX7-2|A0A075B6T4|Q9NVX7
NP40-soluble protein abundance (concentration: 1mM): 1 ± 0.072
NP40-soluble protein abundance (concentration: 2mM): 1.02 ± 0.066
NP40-soluble protein abundance (concentration: 4mM): 1 ± 0.11
NP40-soluble protein abundance (concentration: 6mM): 0.957 ± 0.095
NP40-soluble protein abundance (concentration: 8mM): 1.05 ± 0.065
NP40-soluble protein abundance (concentration: 10mM): 0.975 ± 0.036

GTF2H4 (UniProt Q92759)
Chain of UniProt Q92759 (Q92759 whole entry): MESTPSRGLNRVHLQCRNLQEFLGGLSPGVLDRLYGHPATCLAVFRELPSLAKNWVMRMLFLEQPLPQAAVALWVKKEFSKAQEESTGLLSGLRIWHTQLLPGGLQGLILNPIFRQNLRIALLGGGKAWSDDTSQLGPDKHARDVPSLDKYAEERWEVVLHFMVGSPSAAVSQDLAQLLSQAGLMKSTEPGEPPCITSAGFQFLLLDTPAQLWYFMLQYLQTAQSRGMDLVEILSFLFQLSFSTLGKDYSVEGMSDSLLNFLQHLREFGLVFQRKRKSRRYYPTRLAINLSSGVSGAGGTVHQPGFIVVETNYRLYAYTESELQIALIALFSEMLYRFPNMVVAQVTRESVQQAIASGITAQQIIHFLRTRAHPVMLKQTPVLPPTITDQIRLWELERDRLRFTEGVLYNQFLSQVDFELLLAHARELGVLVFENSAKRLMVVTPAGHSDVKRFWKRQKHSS
NP40-soluble protein abundance (concentration: 1mM): 1.08 ± 0.072
NP40-soluble protein abundance (concentration: 2mM): 1.04 ± 0.035
NP40-soluble protein abundance (concentration: 4mM): 1.09 ± 0.059
NP40-soluble protein abundance (concentration: 6mM): 0.975 ± 0.13
NP40-soluble protein abundance (concentration: 8mM): 1.16 ± 0.069
NP40-soluble protein abundance (concentration: 10mM): 1.12 ± 0.036

TMEM109 (UniProt Q9BVC6)
Chain of UniProt Q9BVC6 (Q9BVC6 whole entry): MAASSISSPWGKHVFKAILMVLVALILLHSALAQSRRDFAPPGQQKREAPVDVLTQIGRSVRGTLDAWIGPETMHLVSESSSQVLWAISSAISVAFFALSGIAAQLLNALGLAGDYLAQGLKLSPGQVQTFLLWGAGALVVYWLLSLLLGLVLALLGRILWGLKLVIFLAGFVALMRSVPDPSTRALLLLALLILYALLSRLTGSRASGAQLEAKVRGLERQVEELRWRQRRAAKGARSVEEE
NP40-soluble protein abundance (concentration: 1mM): 0.943 ± 0.051
NP40-soluble protein abundance (concentration: 2mM): 0.962 ± 0.066
NP40-soluble protein abundance (concentration: 4mM): 0.999 ± 0.082
NP40-soluble protein abundance (concentration: 6mM): 0.915 ± 0.03
NP40-soluble protein abundance (concentration: 8mM): 0.955 ± 0.046
NP40-soluble protein abundance (concentration: 10mM): 0.91 ± 0.074

UniProt Q9BTL3
Chain of UniProt Q9BTL3 (Q9BTL3 whole entry): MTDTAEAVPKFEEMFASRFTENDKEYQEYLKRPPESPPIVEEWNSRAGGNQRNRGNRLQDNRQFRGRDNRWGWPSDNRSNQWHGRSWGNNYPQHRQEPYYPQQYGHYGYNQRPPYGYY
NP40-soluble protein abundance (concentration: 1mM): 0.928 ± 0.13
NP40-soluble protein abundance (concentration: 2mM): 0.882 ± 0.066
NP40-soluble protein abundance (concentration: 4mM): 0.95 ± 0.059
NP40-soluble protein abundance (concentration: 6mM): 1 ± 0.11
NP40-soluble protein abundance (concentration: 8mM): 0.888 ± 0.028
NP40-soluble protein abundance (concentration: 10mM): 0.869 ± 0.059

UniProt Q9BSW2-2
NP40-soluble protein abundance (concentration: 1mM): 0.967 ± 0.041
NP40-soluble protein abundance (concentration: 2mM): 1.01 ± 0.034
NP40-soluble protein abundance (concentration: 4mM): 1.02 ± 0.02
NP40-soluble protein abundance (concentration: 6mM): 1.01 ± 0.018
NP40-soluble protein abundance (concentration: 8mM): 0.972 ± 0.0098
NP40-soluble protein abundance (concentration: 10mM): 0.988 ± 0.04

UniProt Q96AT9|Q96AT9-2
Chain of UniProt Q96AT9 (Q96AT9 whole entry): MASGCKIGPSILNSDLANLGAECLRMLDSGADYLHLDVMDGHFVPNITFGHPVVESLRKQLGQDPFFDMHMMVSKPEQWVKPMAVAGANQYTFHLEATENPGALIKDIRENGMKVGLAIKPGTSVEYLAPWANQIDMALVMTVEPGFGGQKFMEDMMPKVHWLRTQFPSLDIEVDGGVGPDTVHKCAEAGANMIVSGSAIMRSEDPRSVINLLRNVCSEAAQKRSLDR
NP40-soluble protein abundance (concentration: 1mM): 1.06 ± 0.092
NP40-soluble protein abundance (concentration: 2mM): 1.07 ± 0.047
NP40-soluble protein abundance (concentration: 4mM): 1.06 ± 0.075
NP40-soluble protein abundance (concentration: 6mM): 1.05 ± 0.073
NP40-soluble protein abundance (concentration: 8mM): 0.991 ± 0.064
NP40-soluble protein abundance (concentration: 10mM): 0.993 ± 0.048

PAFAH2 (UniProt Q99487)
NP40-soluble protein abundance (concentration: 1mM): 1 ± 0.098
NP40-soluble protein abundance (concentration: 2mM): 1.01 ± 0.074
NP40-soluble protein abundance (concentration: 4mM): 0.978 ± 0.053
NP40-soluble protein abundance (concentration: 6mM): 1 ± 0.27
NP40-soluble protein abundance (concentration: 8mM): 0.992 ± 0.05
NP40-soluble protein abundance (concentration: 10mM): 1.02 ± 0.064

PIEZO1 (UniProt Q92508)
NP40-soluble protein abundance (concentration: 1mM): 1.1 ± 0.12
NP40-soluble protein abundance (concentration: 2mM): 1.09 ± 0.13
NP40-soluble protein abundance (concentration: 4mM): 1.14 ± 0.24
NP40-soluble protein abundance (concentration: 6mM): 1.14 ± 0.12
NP40-soluble protein abundance (concentration: 8mM): 1.09 ± 0.12
NP40-soluble protein abundance (concentration: 10mM): 1.09 ± 0.012

UniProt Q9BXI6|Q9BXI6-2
Chain of UniProt Q9BXI6 (Q9BXI6 whole entry): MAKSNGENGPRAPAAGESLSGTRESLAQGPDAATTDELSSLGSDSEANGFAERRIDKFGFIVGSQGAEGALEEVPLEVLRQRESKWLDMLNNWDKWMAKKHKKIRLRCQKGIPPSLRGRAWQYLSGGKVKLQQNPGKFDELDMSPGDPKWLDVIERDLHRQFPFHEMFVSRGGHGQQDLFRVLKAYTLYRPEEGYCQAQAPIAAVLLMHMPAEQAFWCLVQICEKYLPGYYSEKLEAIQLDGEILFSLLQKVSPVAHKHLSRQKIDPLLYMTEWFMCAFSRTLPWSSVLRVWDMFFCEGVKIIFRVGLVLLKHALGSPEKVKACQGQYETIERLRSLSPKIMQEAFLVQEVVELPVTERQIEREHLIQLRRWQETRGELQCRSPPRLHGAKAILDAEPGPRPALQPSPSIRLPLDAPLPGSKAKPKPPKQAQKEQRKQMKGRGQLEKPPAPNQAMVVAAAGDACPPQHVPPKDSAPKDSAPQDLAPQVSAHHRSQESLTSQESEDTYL
NP40-soluble protein abundance (concentration: 1mM): 0.935 ± 0.035
NP40-soluble protein abundance (concentration: 2mM): 0.917 ± 0.032
NP40-soluble protein abundance (concentration: 4mM): 0.927 ± 0.031
NP40-soluble protein abundance (concentration: 6mM): 0.941 ± 0.038
NP40-soluble protein abundance (concentration: 8mM): 0.895 ± 0.025
NP40-soluble protein abundance (concentration: 10mM): 0.925 ± 0.045

DSCC1 (UniProt Q9BVC3)
Chain of UniProt Q9BVC3 (Q9BVC3 whole entry): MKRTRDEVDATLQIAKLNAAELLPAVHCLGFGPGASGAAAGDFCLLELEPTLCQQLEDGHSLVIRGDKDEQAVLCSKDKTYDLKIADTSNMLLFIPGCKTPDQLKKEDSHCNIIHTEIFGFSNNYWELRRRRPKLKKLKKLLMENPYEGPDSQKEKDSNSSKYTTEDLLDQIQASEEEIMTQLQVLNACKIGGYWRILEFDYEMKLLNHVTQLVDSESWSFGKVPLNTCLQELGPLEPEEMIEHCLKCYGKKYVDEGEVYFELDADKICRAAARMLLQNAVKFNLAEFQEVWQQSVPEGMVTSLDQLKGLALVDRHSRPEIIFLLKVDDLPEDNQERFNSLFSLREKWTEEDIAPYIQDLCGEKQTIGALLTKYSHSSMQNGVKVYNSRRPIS
NP40-soluble protein abundance (concentration: 1mM): 1.04 ± 0.038
NP40-soluble protein abundance (concentration: 2mM): 1.06 ± 0.011
NP40-soluble protein abundance (concentration: 4mM): 1.03 ± 0.018
NP40-soluble protein abundance (concentration: 6mM): 1.01 ± 0.021
NP40-soluble protein abundance (concentration: 8mM): 1.077 ± 0.0062
NP40-soluble protein abundance (concentration: 10mM): 1.05 ± 0.037

DHX33 (UniProt Q9H6R0)
Chain of UniProt Q9H6R0 (Q9H6R0 whole entry): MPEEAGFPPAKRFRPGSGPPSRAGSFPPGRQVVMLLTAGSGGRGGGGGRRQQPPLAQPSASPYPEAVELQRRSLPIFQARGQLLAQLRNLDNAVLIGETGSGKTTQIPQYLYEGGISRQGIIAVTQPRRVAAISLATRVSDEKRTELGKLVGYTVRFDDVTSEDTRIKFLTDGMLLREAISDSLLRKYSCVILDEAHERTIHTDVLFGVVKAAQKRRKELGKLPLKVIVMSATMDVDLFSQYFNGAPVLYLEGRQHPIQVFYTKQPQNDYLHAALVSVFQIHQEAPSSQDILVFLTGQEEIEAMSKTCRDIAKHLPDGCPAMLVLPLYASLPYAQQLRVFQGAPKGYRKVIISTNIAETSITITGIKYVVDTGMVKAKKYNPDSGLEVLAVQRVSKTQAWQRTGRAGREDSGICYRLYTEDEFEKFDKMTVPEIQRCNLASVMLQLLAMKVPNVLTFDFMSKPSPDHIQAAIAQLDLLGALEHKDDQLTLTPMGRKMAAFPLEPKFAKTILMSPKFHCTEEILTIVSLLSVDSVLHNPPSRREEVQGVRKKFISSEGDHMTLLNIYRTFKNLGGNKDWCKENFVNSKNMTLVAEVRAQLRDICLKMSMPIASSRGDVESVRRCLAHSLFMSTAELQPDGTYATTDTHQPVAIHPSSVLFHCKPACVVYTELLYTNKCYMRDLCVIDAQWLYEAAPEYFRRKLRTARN
NP40-soluble protein abundance (concentration: 1mM): 1.04 ± 0.059
NP40-soluble protein abundance (concentration: 2mM): 1.1 ± 0.012
NP40-soluble protein abundance (concentration: 4mM): 1.349 ± 0.0092
NP40-soluble protein abundance (concentration: 6mM): 1.29 ± 0.089
NP40-soluble protein abundance (concentration: 8mM): 1.44 ± 0.18
NP40-soluble protein abundance (concentration: 10mM): 1.51 ± 0.2

UniProt Q969M3|Q969M3-3
Chain of UniProt Q969M3 (Q969M3 whole entry): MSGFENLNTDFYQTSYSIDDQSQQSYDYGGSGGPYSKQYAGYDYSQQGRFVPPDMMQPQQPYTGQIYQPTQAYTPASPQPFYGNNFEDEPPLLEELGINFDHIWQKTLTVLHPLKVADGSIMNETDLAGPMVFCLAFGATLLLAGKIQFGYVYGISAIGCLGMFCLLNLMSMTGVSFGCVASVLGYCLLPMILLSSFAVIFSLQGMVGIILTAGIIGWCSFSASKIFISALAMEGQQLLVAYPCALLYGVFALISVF
NP40-soluble protein abundance (concentration: 1mM): 0.981 ± 0.16
NP40-soluble protein abundance (concentration: 2mM): 0.97 ± 0.19
NP40-soluble protein abundance (concentration: 4mM): 0.974 ± 0.22
NP40-soluble protein abundance (concentration: 6mM): 0.987 ± 0.24
NP40-soluble protein abundance (concentration: 8mM): 0.961 ± 0.19
NP40-soluble protein abundance (concentration: 10mM): 0.996 ± 0.19

TGS1 (UniProt Q96RS0)
Chain of UniProt Q96RS0 (Q96RS0 whole entry): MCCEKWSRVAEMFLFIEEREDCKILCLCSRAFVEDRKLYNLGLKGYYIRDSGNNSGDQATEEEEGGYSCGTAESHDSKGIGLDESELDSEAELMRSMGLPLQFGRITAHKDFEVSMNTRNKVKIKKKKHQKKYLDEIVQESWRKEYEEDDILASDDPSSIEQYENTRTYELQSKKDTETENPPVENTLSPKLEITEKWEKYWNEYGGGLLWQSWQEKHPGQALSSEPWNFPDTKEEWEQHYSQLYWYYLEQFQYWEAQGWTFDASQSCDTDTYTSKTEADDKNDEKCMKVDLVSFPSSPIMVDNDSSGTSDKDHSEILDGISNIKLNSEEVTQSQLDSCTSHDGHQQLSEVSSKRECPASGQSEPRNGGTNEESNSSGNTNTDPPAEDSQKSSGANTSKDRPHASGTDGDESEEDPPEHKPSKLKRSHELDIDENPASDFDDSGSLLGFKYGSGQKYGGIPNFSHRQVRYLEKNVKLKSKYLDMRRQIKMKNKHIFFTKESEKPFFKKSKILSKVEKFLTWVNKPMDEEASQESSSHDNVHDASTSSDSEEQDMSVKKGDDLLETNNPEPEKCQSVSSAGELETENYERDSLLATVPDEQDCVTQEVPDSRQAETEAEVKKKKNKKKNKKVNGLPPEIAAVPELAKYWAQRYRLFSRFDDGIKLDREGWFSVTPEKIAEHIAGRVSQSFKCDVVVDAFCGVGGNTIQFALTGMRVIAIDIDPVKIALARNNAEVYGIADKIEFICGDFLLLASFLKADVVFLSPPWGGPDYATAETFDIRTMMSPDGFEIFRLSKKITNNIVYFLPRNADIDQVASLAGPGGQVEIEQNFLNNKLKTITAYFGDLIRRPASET
NP40-soluble protein abundance (concentration: 1mM): 0.969 ± 0.087
NP40-soluble protein abundance (concentration: 2mM): 0.995 ± 0.067
NP40-soluble protein abundance (concentration: 4mM): 1.03 ± 0.035
NP40-soluble protein abundance (concentration: 6mM): 1.05 ± 0.054
NP40-soluble protein abundance (concentration: 8mM): 1.03 ± 0.069
NP40-soluble protein abundance (concentration: 10mM): 1.1 ± 0.026

UniProt Q96GM8|Q96GM8-2
NP40-soluble protein abundance (concentration: 1mM): 1.06 ± 0.095
NP40-soluble protein abundance (concentration: 2mM): 1.22 ± 0.14
NP40-soluble protein abundance (concentration: 4mM): 1.35 ± 0.12
NP40-soluble protein abundance (concentration: 6mM): 1.38 ± 0.12
NP40-soluble protein abundance (concentration: 8mM): 1.53 ± 0.13
NP40-soluble protein abundance (concentration: 10mM): 1.82 ± 0.32

PNKP (UniProt Q96T60)
NP40-soluble protein abundance (concentration: 1mM): 1.04 ± 0.02
NP40-soluble protein abundance (concentration: 2mM): 1.0346 ± 0.00031
NP40-soluble protein abundance (concentration: 4mM): 1.03 ± 0.022
NP40-soluble protein abundance (concentration: 6mM): 1.05 ± 0.023
NP40-soluble protein abundance (concentration: 8mM): 1.11 ± 0.036
NP40-soluble protein abundance (concentration: 10mM): 1.157 ± 0.011

RPGR (UniProt Q92834)
NP40-soluble protein abundance (concentration: 1mM): 1.03 ± 0.099
NP40-soluble protein abundance (concentration: 2mM): 1.08 ± 0.039
NP40-soluble protein abundance (concentration: 4mM): 1.05 ± 0.036
NP40-soluble protein abundance (concentration: 6mM): 1.07 ± 0.067
NP40-soluble protein abundance (concentration: 8mM): 1.067 ± 0.0066
NP40-soluble protein abundance (concentration: 10mM): 1.05 ± 0.013

UniProt Q9NNW7|Q9NNW7-2
Chain of UniProt Q9NNW7 (Q9NNW7 whole entry): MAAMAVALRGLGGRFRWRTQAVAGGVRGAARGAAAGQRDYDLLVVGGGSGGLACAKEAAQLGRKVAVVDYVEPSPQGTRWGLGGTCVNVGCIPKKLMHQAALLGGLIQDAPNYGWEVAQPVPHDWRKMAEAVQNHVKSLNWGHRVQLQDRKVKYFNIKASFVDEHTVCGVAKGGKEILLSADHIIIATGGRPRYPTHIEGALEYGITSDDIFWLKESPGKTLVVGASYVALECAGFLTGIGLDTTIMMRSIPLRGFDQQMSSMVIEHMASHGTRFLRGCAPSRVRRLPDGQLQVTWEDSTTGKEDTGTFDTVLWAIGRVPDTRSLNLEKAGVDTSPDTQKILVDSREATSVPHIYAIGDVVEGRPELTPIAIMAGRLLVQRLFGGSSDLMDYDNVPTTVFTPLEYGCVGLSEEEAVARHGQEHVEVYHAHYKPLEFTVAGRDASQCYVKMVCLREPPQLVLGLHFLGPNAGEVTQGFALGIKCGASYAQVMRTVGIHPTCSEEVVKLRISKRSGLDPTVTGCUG
NP40-soluble protein abundance (concentration: 1mM): 1.01 ± 0.04
NP40-soluble protein abundance (concentration: 2mM): 0.942 ± 0.011
NP40-soluble protein abundance (concentration: 4mM): 0.983 ± 0.067
NP40-soluble protein abundance (concentration: 6mM): 0.951 ± 0.02
NP40-soluble protein abundance (concentration: 8mM): 0.949 ± 0.057
NP40-soluble protein abundance (concentration: 10mM): 0.958 ± 0.1
